Screening results as filed in PubChem BioAssay.
Pf Dd2 inh: blocks in vitro growth of P. falciparum Dd2. P. falciparum Dd2 growth, SYBR Green, 72 h. Potency, µM (series often up to 28.9 µM), for inactives: at the highest dose activity, negative = inhibition, actives largely listed as inhibitors. actives 4.3% (n = 120,000). AID 1347417; active means well fitted inhibition curve with a large enough effect;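 further: plate controls were DMSO vehicle for no effect and reference drug for full effect; nearly all actives have a fitted effect of over 65% in size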
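Readout: SYBR Green fluorescence, 485 nm excitation, 535 nm emission, after ~16 h lysis at 37C. Before that, Dd2-infected red cells (2.5% hematocrit) grew 72 h with compound, 29 uM top final concentration.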
* = called active by the depositor; i = inactive; [ ] = another dose, or the depositor's remark. The entries come from a sample that favours hits as a whole. Potency means the concentration at half of the fitted maximal effect.

SMILES	Pf Dd2 inh
CCOc1ccc(NC(=O)c2cc(S(=O)(=O)N3CCOCC3)ccc2F)cc1	i
CC(C)c1noc(C2CCCN(Cc3ccccc3)CCC(=O)NCC2)n1 (configuration not stated)	4.5µM*
Cc1cccc(CC(=O)N2CCC[C@H]2c2nc(-c3ccccc3)no2)c1	-22%
CCN1CCN(CCCNC(=O)Cn2c(-c3cccs3)cc3ccccc32)CC1	-17%
CC(C)CCNC(=O)N1CCC(OC2CCN(S(C)(=O)=O)CC2)CC1	i
COc1ccc(C(CNC(=O)Cc2ccc(Cl)cc2)N2CCOCC2)cc1 (configuration not stated)	i
C[C@@H]1C(=O)O[C@H]2[C@H]1CC[C@@]1(C)Cc3sc(NC(=O)CS(=O)(=O)c4ccccc4)nc3[C@@H](C)[C@H]21	i
Cc1cccc(NC(=O)Nc2ccc(C)n(CC(=O)NC3CCCCC3)c2=O)c1	i
COc1ccc(OC)c(NC(=O)CSc2ccc(-c3sc(C)nc3C)nn2)c1	i
Cc1nc(C)c(C(=O)NCC(=O)N2CCCCCCNC(=O)CC2c2ccccc2)s1 (configuration not stated)	-1%
COCCc1noc(-c2nc(-c3ccc(OC)cc3)no2)n1	8%
N#Cc1ccc(-n2nc(C3CCOCC3)nc2C2(C(N)=O)CC2)cc1	-2%
COc1ccc(CNC(=O)c2ccc3c(c2)N(Cc2cccc(Cl)c2)C(=O)c2ccccc2S3)c(OC)c1	11µM*
O=C(c1cccc2[nH]ccc12)N1CCC(n2cc(-c3nc(-c4ccccc4)no3)nn2)C1 (configuration not stated)	-6%
O=[S+]1([O-])NCC2(CCN(Cc3cccnc3)CC2)Oc2ncccc21	6%
CCCC1=Nc2cc(C(=O)NC(C)c3ccccc3)ccc2Sc2ccc(C)cc21 (configuration not stated)	-14%
Cc1ccc(S(=O)(=O)c2cn(Cc3ccc(F)cc3)c3cc(N4CCCC4)c(F)cc3c2=O)cc1	-13%
O=C1NC(C(=O)NCc2cc(F)ccc2F)Cn2cccc21 (configuration not stated)	-22%
CN(C)c1ccc(CNC(=O)C2CCN(Cc3cc4ccccc4n3Cc3ccccc3)CC2)cc1	11µM*
CN(C)C[C@@H]1CN(C2CCOCC2)C[C@H]1NC(=O)c1ccccc1C(F)(F)F	6%
COc1ccc(OC(=O)N2CCC(Oc3ccc4c(cnn4CCC(=O)O)c3)CC2)cc1	-19%[44.1 µM]
NC(=O)[C@@H](Cc1c[nH]c2ccccc12)NC(=O)[C@@H]1C[C@@H](NS(=O)(=O)c2cccs2)CCN1C(=O)COCC(=O)O	1%
CC(C)c1ccc(NC(=O)O[C@@H]2CO[C@H]3[C@@H]2OC[C@@H]3NS(=O)(=O)c2cccs2)cc1	2.2µM*
COC(=O)c1ccc2nc(CO[C@H]3CN(Cc4ccc5c(c4)OCO5)C[C@H]3F)[nH]c2c1	8.9µM*
Cc1ccc(-n2cc(CN3CCN(C)C(CCO)C3)cn2)cc1 (configuration not stated)	-22%
SMILES	Pf Dd2 inh
CCOc1ccc(NC(=O)c2c(NCc3ccc(C)o3)sc3c2CCC(C)C3)cc1 (configuration not stated)	11µM*
CNC(=O)c1c(NC(=O)/C=C/c2ccccc2Cl)sc2c1CCC2	-17%
CC[C@H]1CN(C(=O)Nc2cccc(C(F)(F)F)c2)CC[C@H]1CC(=O)NCc1ccc(F)cc1	i
Cc1ccc(Cl)cc1N1CCN(C(=O)C2CCN(S(=O)(=O)c3c(C)noc3/C=C/c3ccccc3F)CC2)CC1	-11%
O=C(C[C@@H]1CCNC[C@@H]1Cc1cc(-c2ccc(F)cc2)on1)NCc1ccc(F)cc1	i
CNC(=O)[C@@H]1C[C@@H](n2cc(CNC(=O)c3cccc(OC)c3)nn2)CN1	11%
COc1ccc(C)cc1NC(=O)N1CCC(Oc2ncccc2C(=O)N2CCOCC2)C1 (configuration not stated)	i
CN1C(=O)CC(C(=O)O)C12CCN(Cc1cc(Cl)ccc1F)CC2 (configuration not stated)	-10%
CC(C)(C)CN1CCNc2cc(Nc3cccnc3)ncc2C1	-20%[44.1 µM]
Cc1cncc(-c2ccc(S(N)(=O)=O)cc2F)c1	2%
CC(C)c1nc2c(NC(=O)Nc3cccc(Cl)c3)cccn2n1	-18%
COCC1CN(C(C)=O)CC12CCN(C(=O)CSC)CC2 (configuration not stated)	24%
CC(C)c1nc(CN(C)C(=O)c2cn(CC3CCCNC3)nn2)cs1 (configuration not stated)	i
CC1(COc2ccc3[nH]ccc3c2)COc2ccc(C(=O)NCc3cccs3)cc2N1 (configuration not stated)	-2%[44.1 µM]
CN1CCCCCCN(S(=O)(=O)c2ccccc2)CCC1=O	-9%
COC(C)(C)C(=O)N1CCN(c2nc(-c3ccccc3)nc3c2CCC3)CC1	i
COc1ccc(OC)c(CCNc2ncnc3onc(-c4ccc(Cl)cc4)c23)c1	11µM*
NC(=O)[C@@H]1CN(C(=O)c2ccncn2)C[C@H]1COc1ccccc1	3%
O=C(NCc1ccccc1)c1ccccc1OC1CN(Cc2ccsc2)C1	4µM*
CCOc1ccc(S(=O)(=O)c2cn(C)c3ccccc3c2=O)cc1	0%
FC(F)(F)c1ccc(O[C@H]2COCCN(CC3CCCC3)C2)cc1	-19%[44.1 µM]
C=CCNC(=O)N[C@H]1[C@H](O)[C@@H](NCCOC)[C@@H]2OC[C@H]1O2	1%[44.1 µM]
COc1ccc2cc1Nc1ccc(cc1)C[C@H](NCc1ccc(C)o1)C(=O)N(C)[C@@H](C(=O)NCc1ccccc1)C2	0.89µM*
COc1ccccc1Cn1ccn(CC(=O)Nc2c(C)cc(C)cc2C)c(=O)c1=O	10%
CCOC(=O)c1ccc(NC(=O)C(CC)Sc2nncn3c2cc2oc(C)cc23)cc1 (configuration not stated)	10µM*
COc1ccc(CN2C(=O)CO[C@H]3CN(Cc4c[nH]c5ccccc45)C[C@H]32)cc1	7.9µM*
Cc1nc(CNC(=O)c2cn(CCC3CCCCN3)nn2)cc(=O)[nH]1 (configuration not stated)	7%
Cc1ccc(C)c(NC(=O)N2CCCC(c3noc(COc4ccccc4)n3)C2)c1 (configuration not stated)	5µM*
CCn1c(-c2ccccc2)nn(CC(=O)NCc2noc(-c3ccco3)n2)c1=O	1%
O=C(NCC1CC1)c1cn(C2CN(C(=O)NC3CCCCC3)C2)nn1	43%
